HepG2 viability – kills HepG2 cells in TGF-b inhibitor counter-screen. AID 588856. Potency, µM (series often up to 46.1 µM), for the others: top-dose activity change, negative = cytotoxicity, actives largely listed as cytotoxic. hit rate 0.76% among 410,000. HepG2 CAGA-GFP viability, ATP luminescence, 18 h; further: potency means the concentration at half of the fitted maximal effect
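HepG2 CAGA-GFP cells (1000/well, DMEM with 1% FBS) received compound, then TGF-beta at 500 pg/mL final, and were incubated 18 hours at 37 degrees C. Viability was read by CellTiter-Glo luminescence. Media-only wells were set as complete cell-killing and DMSO as no toxicity.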
DT40 TDP1 CPT – growth inhibition of DT40 Tdp1-/-;hTDP1 cells with camptothecin (screen for TDP1 inhibitors). chicken DT40 Tdp1-/-;hTDP1 cells + 20 nM CPT, ATP luminescence, 48 h. Potency, µM (highest dose often 46.2 µM), for the others: top-dose activity change, negative = growth inhibition, usual class: inhibitors. hit rate 12% among 420,000; further: potency means the concentration at half of the fitted maximal effect; on the % scale 0 is the no-effect control and ±100 the full control effect; nearly all actives have a fitted effect of over 55% in size
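Chicken DT40 Tdp1-/- cells stably complemented with human TDP1 were seeded at 400 cells/well in medium containing 20 nM camptothecin, exposed to pin-transferred compounds, and grown at 37 °C for at least 48 hr. Viability was read as ATP luminescence.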
TGFb inhibitor – blocks TGF-b signaling; AID 588855; HepG2 CAGA-GFP TGF-b/SMAD3 reporter, GFP fluorescence, 18 h; TGF-beta stimulated, 500 pg/mL final; hit rate 1.2% among 410,000; Potency, µM (doses to about 46.1 µM), inactives show at the top dose activity, negative = inhibition, actives largely listed as inhibitors; further: potency means the concentration at half of the fitted maximal effect; on the % scale 0 is the no-effect control and ±100 the full control effect; nearly all actives have a fitted effect of over 65% in size
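Inhibition of TGF-beta-driven CAGA-GFP reporter expression in HEPG2 cells is measured by cellular GFP fluorescence after 18 h stimulation with 500 pg/mL recombinant TGF-beta in 1% FBS medium at 37 degrees C.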
TDP1 block – blocks human tyrosyl-DNA phosphodiesterase 1. recombinant TDP1, AlphaScreen DNA substrate cleavage. Potency, µM (doses to about 130 µM), without a hit: top-dose activity change, negative = inhibition, hits mostly inhibitors. hit rate 0.28% among 350,000. AID 485290; further: potency means the concentration at half of the fitted maximal effect; on the % scale 0 is the no-effect control and ±100 the full control effect; nearly all actives have a fitted effect of over 40% in size
Target sequence (Q9NUW8 whole entry, looked up): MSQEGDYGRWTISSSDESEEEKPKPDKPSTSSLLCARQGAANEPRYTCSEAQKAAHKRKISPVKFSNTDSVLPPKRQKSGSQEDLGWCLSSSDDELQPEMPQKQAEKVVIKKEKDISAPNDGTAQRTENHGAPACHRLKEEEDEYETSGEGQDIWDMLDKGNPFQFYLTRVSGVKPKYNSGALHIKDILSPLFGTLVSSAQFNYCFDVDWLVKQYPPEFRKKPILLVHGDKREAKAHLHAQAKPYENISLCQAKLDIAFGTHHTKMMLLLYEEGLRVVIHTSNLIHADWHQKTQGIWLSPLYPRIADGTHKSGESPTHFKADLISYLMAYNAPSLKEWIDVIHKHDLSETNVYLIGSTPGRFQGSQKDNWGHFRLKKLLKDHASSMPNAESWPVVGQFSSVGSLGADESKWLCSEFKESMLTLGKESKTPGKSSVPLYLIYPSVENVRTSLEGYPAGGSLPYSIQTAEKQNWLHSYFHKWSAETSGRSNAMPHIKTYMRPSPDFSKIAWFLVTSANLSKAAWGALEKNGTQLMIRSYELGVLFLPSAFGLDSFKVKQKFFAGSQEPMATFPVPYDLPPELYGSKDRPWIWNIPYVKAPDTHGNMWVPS
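Recombinant E. coli-expressed Tdp1 (1 nM) preincubated with compound 15 min at RT, then 5'-biotin/3'-phosphotyrosine-FITC DNA substrate (15 nM) added for 5 min. AlphaScreen beads (10 ug/ml) added, 10 min RT; tyrosine-FITC cleavage read as signal loss.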
TDP1 cell noCPT – qHTS for Inhibitors of human tyrosyl-DNA phosphodiesterase 1 (TDP1): qHTS in cells in absence of CPT. Potency, µM (doses to about 46.2 µM), for the others: at the highest dose activity change, negative = growth inhibition, hits mostly inhibitors. hit rate 15% among 420,000. DT40 Tdp1-/- hTDP1 cells, no CPT, ATP luminescence, 48 h; further: potency means the concentration at half of the fitted maximal effect; on the % scale 0 is the no-effect control and ±100 the full control effect; nearly all actives have a fitted effect of over 55% in size
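Camptothecin absent (DMSO only). Human TDP1-complemented DT40 knockout cells, 400 cells/well, 37 °C for minimum 48 hr; ATP measured via CellTiter-Glo, 30 min dark incubation, luminescence.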
IL-1B inflam inh – inhibitors of inflammasome signaling (IL-1 beta secretion); THP-1 LPS/ATP IL-1B secretion, AlphaLISA, 16 h; stronger effect = lower value; activity change, % at 57.5 µM; hit rate 4.7% among 360,000; AID 743279; in the data active means activity change below about -50%; inconclusive means mostly about -30% to -49%; further: on the % scale 0 is the no-effect control and ±100 the full control effect
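THP-1 cells pretreated 1 hr with compounds (up to 57.5 uM final), then stimulated with LPS (250 ng/mL final) plus ATP (1.25 mM final); secreted IL-1B measured by AlphaLISA after 16 hr, decreased signal indicating inhibition.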
* = called active by the depositor; i = inactive; ? = inconclusive; · = not tested or not shown; [ ] = another dose, or the depositor's remark. Only some compounds are listed: those with a hit (about 19% of all), similar ones and a draw of the others. Unless noted, the call rests on the fitted dose curve; in most records, active means well fitted curve in the direction sought with a large enough effect; inconclusive means small, poorly fitted or top-dose-only effect, or another doubt; inactive means no such curve, though single readings can be large; an effect the other way counts as inactive or inconclusive.

SMILES	HepG2 viability	DT40 TDP1 CPT	TGFb inhibitor	TDP1 block	TDP1 cell noCPT	IL-1B inflam inh
COC(=O)c1ccc(Nc2cc(C)nc(-c3ccccc3O)n2)cc1	5.4%	?	20.2%	0.0%	?	-11.3
CCSc1nc2c(c(=O)[nH]c(=O)n2C)n1CC(O)COc1ccccc1C (configuration not stated)	-12.5%	14.6µM*	?	5.2%	?	41.9
CSc1ccccc1C(=O)Nc1ccccc1C(=O)NC(C)C	3.8%	23.1µM*	0.2%	2.7%	?	1.4
Cc1ccccc1N1CCN(C2CCCN(C(=O)c3snnc3C)C2)CC1 (configuration not stated)	0.6%	7.0%	-15.1%	2.7%	3.4%	i
COCCCNC(=O)CCC(=O)N1Cc2ccccc2Oc2ncccc21	-38.4%	-19.3%	-1.0%	-4.2%	0.0%	·
NC(Cc1ccccc1)c1csc(Nc2ccc(C(=O)NCCO)cc2)n1 (configuration not stated)	-24.5%	?	-6.5%	·	?	-18.6
COc1ccccc1NC(=O)CSc1oc(-c2ccccc2)nc1S(=O)(=O)c1ccccc1	-8.1%	20.6µM*	-4.1%	2.9%	16.4µM*	·
COC(=O)CSC1=C(C#N)C(c2cccc(F)c2)CC(=O)N1 (configuration not stated)	-4.7%	?	?	2.9%	23.1µM*	53.3
COc1cccc(C2=NN(C(=O)c3ccc(C)o3)C(O)(C(F)(F)F)C2)c1 (configuration not stated)	-7.1%	?	-14.5%	-2.5%	10.3µM*	?
CC(=O)Nc1sc(C)c(C)c1C(=O)OCC(=O)NC(C)c1ccccc1 (configuration not stated)	-7.0%	?	4.0%	-5.0%	?	0.9
CCCCn1nnnc1C(c1ccccc1)N1CCN(c2c(Cl)cncc2Cl)CC1 (configuration not stated)	·	?	·	·	16.4µM*	0.2
Cc1cc(Nc2cnc3ccccc3n2)n(-c2ccccc2)n1	-23.3%	?	?	3.0%	?	-20.9
CCOC(=O)CN1C(=O)CN(c2ccc(C)c(C)c2)C1=O	0.5%	-0.4%	15.1%	8.1%	-5.5%	19.4
Cc1c(N=c2scc(-c3ccccc3)n2CCO)c(=O)n(-c2ccccc2)n1C	5.4%	-7.7%	4.4%	2.6%	?	9.4
Cc1ccc(C(=O)OCC(=O)NCc2ccc(Cl)cc2Cl)o1	1.3%	?	-12.9%	·	-20.7%	7.0
O=C(c1ccccc1)c1ccc(OCC(O)CNCc2ccc(F)cc2)cc1 (configuration not stated)	-57.5%	-2.4%	?	·	-25.1%	-72.0*
NS(=O)(=O)c1ccc2nc(NC(=O)CS(=O)(=O)c3ccccc3)sc2c1	1.5%	-1.8%	-8.0%	1.3%	7.9%	-3.6
COC(=O)/C=c1/s/c(=C(/C#N)C(=O)N2CCCCC2)n(-c2ccccc2)c1=O	-11.0%	-20.4%	10.7%	0.0%	?	4.7
COc1cccc(Nc2nc(C(N)CCc3ccccc3)cs2)n1 (configuration not stated)	-90.7%	18.4µM*	?	·	?	-87.0*
Cc1cccc(N2CCN(C(c3ccccc3)c3nnc(-c4ccccc4Cl)o3)CC2)c1C (configuration not stated)	-16.5%	20.6µM*	-6.5%	-2.1%[12.3 µM]	?	·
CC(OC(=O)c1cc(=O)[nH]c2ccccc12)C(=O)NC1CCCC1 (configuration not stated)	-49.4%	-7.4%	6.0%	0.6%	0.5%	3.2
O=c1cc(CO)oc(CN2CCCC2)c1O	6.0%	2.3%	-0.6%	-5.9%	-5.4%	11.1
O=C([O-])c1cc(-c2ccccc2)cc(-c2ccccc2)[n+]1CCc1ccc(Cl)cc1	-39.4%	4.61µM*	?	·	6.51µM*	?
CCOCC(=O)Nc1cc(C(F)(F)F)ccc1Oc1cccc(Br)c1	-10.7%	-27.6%	?	-6.0%	?	-7.3
COc1cc(C(CCN2CCCCC2)c2c(OC)cc(OC)c3c(-c4ccccc4)cc(=O)oc23)cc(OC)c1OC (configuration not stated)	-80.1%	18.4µM*	?	7.9%	?	?
SMILES	HepG2 viability	DT40 TDP1 CPT	TGFb inhibitor	TDP1 block	TDP1 cell noCPT	IL-1B inflam inh
COc1ccccc1N1CCN(C(=O)COc2cc(C)cc3oc(=O)cc(C)c23)CC1	-4.9%	16.4µM*	-3.3%	-10.7%	20.6µM*	-7.9
CSCCC(C(=O)NC(C)(C)C)n1c(-c2ccc3c(c2)OCO3)nc2ccccc21 (configuration not stated)	·	23.1µM*	·	·	20.6µM*	11.2
CC(C)C[C@@H]1Cc2[nH][nH]c(=O)c2[C@H](c2ccc(Cl)cc2)O1	·	-26.5%	·	·	-25.3%	32.8
Cc1ccc(C)c(CSc2nc3[nH]ncc3c(=O)[nH]2)c1	-27.5%	2.59µM*	-0.1%	0.0%	1.03µM*	-6.6
COc1ccc2[nH]cc(/C=C/C(=O)c3ccccc3)c2c1	-20.1%	?	?	5.1%	?	-103.5*
Cc1ccc(S(=O)(=O)CC(CN2CCCCC2)N2CCCCC2)cc1 (configuration not stated)	-93.1%	?	15.8µM*	-2.5%	13µM*	-97.6*
CCc1ccc(NC(=S)N(Cc2ccccc2)Cc2ccccn2)cc1	-25.1%	11.6µM*	?	-5.1%	4.61µM*	-60.1*
CC(C)NC(=O)c1ccccc1NC(=O)C1COc2ccccc2O1 (configuration not stated)	1.7%	?	-2.2%	1.9%[56.1 µM]	20.6µM*	0.0
COc1cc(C(C)=O)ccc1OCCCOc1cccc2cccnc12	-21.5%	18.4µM*	-12.7%	4.5%	?	-11.0
COc1ccc(C2C(C(=O)Nc3cccnc3)=C(C)Nc3nc(-c4ccccc4)nn32)cc1OC (configuration not stated)	-9.5%	-1.8%	-16.8%	-1.1%	-8.4%	·
CCC(C)Oc1ccccc1C1CC(=O)NC2=C1C(=O)CCC2 (configuration not stated)	5.4%	25.9µM*	13.2%	1.0%	?	60.9
O=S(=O)(c1ccc2ccccc2c1)N1CCN=C1SCc1cccnc1	-19.8%	23.1µM*	-17.0%	2.6%	?	-25.7
CCOC(=O)Nc1cc2c(c(N)n1)N=C(c1ccccc1)CN2	-6.6%	0.206µM*	?	·	0.0411µM*	4.6
Cc1[nH]n(-c2ccc([N+](=O)[O-])cc2)c(=O)c1C=NCCN1CCN(C(=O)C(C)C)CC1	-83.7%	11.6µM*	-12.3%	2.6%	16.4µM*	11.9
Cc1cc(NC(=O)CCCS(=O)(=O)c2nc(-c3cccs3)cc(C(F)(F)F)n2)no1	-106.0%	2.59µM*	14.1µM*	-2.0%	2.59µM*	-69.5*
COC(=O)[C@]12CCCCC=C1N(Cc1ccc(Cl)cc1Cl)C(=O)[C@H](CC(=O)NCC1CCCCC1)C2	·	?	·	·	18.4µM*	0.0

High-throughput results (PubChem BioAssay)
